# The entries come from a sample that favours hits as a whole.
# Sm TGR inh: blocks Schistosoma mansoni thioredoxin glutathione reductase; Q962Y6; purified TGR, DTNB reduction, TNB absorbance 405 nm; Potency, µM (doses to about 114 µM), for inactives: at the highest dose activity change, negative = inhibition, usual class: inhibitors; actives 3% (n = 360,000); AID 485364; note: potency is the fitted concentration of half-maximal effect; % is set by controls: 0 for no effect and ±100 for the full control effect; nearly all actives have a fitted effect of over 60% in size
#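 First, TGR (20 nM dispensed) and NADPH were mixed with compound. Second, a 15 min room-temperature incubation followed. Third, further NADPH and then DTNB were added to start the reaction. Finally, TNB absorbance was monitored kinetically.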
# TbPYK inhibitor: inhibitors of Trypanosoma brucei pyruvate kinase. actives 0.12% (n = 410,000). TbPYK enzyme, Kinase-Glo Plus ATP luminescence, 45 min. Potency, µM (doses to about 76.8 µM), for the others: top-dose activity, negative = inhibition, usual class: inhibitors; note: potency is the fitted concentration of half-maximal effect; % is set by controls: 0 for no effect and ±100 for the full control effect; nearly all actives have a fitted effect of over 50% in size
#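 ADP (130 uM final) triggers the TbPYK reaction after compound addition; incubation is 45 min at room temperature. Kinase-Glo Plus is then added and luminescence imaged. Normalized data are fitted to concentration-effect curves.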
# Shiga inhibitor: blocks Shiga toxin action in Vero cells; inhibition, % at 38.7 µM; actives 9.2% (n = 290,000); Vero cells, Shiga toxin protein synthesis inhibition reporter; AID 2315; in the data active = inhibition mostly above about 28%, no sharp cut-off; inactive = mostly below about 43%; note: 0% is about no effect
# Cycloheximide cs: affects cycloheximide protein synthesis inhibition readout, counter-screen; max response, %; cell reporter, cycloheximide protein synthesis inhibition counterscreen; actives 12% (n = 300,000); AID 2314; in the data active = max response mostly above about 13%, no sharp cut-off; inactive = mostly below about 14%; note: read at 38.3 µM for the half of the compounds with a filed dose; 0% is about no effect
# Giardia FBPA inh-1: Giardia lamblia aldolase inhibition. purified Giardia FBPA. actives 0.71% (n = 290,000). AID 2451. A8B2U2. Potency, µM (titrated, usually from 59.6 µM), without a hit: at the highest dose activity, negative = inhibition, hits mostly inhibitors; note: potency is the fitted concentration of half-maximal effect; % is set by controls: 0 for no effect and ±100 for the full control effect; nearly all actives have a fitted effect of over 55% in size
#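 40 nM FBPA preincubated 10 min at RT with compound (up to 57.5 uM final), then substrate plus GAPDH/TPI/NAD/arsenate coupling and diaphorase/resazurin added. Fluorescence read after 20 min at RT, 525/598 nm.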
# LmPK inhibitor: inhibitors of Leishmania mexicana pyruvate kinase. Q27686. purified LmPK, Kinase-Glo ATP luminescence, 1 h. Potency, µM (doses to about 57.5 µM), inactives show at the top dose activity change, negative = inhibition, usual class: inhibitors. actives 0.37% (n = 290,000); note: potency is the fitted concentration of half-maximal effect; % is set by controls: 0 for no effect and ±100 for the full control effect
# Target sequence (Q27686 whole entry, looked up): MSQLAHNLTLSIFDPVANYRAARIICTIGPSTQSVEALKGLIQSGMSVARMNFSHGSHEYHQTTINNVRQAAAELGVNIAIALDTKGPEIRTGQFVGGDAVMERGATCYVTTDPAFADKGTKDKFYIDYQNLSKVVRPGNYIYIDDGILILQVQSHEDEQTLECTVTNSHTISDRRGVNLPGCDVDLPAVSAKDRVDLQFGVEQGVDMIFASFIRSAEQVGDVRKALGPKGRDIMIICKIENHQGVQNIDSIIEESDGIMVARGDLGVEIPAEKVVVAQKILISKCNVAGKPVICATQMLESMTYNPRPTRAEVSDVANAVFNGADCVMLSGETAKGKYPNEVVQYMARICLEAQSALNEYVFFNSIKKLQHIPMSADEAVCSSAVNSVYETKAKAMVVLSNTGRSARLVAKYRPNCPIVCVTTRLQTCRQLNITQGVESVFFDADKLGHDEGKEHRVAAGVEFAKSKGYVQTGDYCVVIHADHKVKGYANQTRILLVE
#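 Kinase-Glo luminescence read after 1 h RT reaction of 0.1 nM LmPK with 0.5 mM PEP and 0.1 mM ADP. Activity scaled between uninhibited and enzyme-free controls.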
# Giardia growth: blocks growth of Giardia lamblia trophozoites | actives 5% (n = 1,500) | Potency, µM (titrated, usually from 57.5 µM), inactives show at the top dose activity change, negative = inhibition, usual class: inhibitors | shares compounds with Giardia FBPA inh-1 | AID 2785 | Giardia lamblia trophozoite growth inhibition;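 note: potency is the fitted concentration of half-maximal effect; trophozoites exposed to compound for 48 h at 37 °C; % is set by controls: 0 for no effect and ±100 for the full control effect; nearly all actives have a fitted effect of over 70% in size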
# Mammalian tox: mammalian cytotoxicity of Giardia aldolase inhibitor hits | shares compounds with Giardia FBPA inh-1 | mammalian cell viability counter-screen, qHTS | Potency, µM (titrated, usually from 57.5 µM), inactives show top-dose viability change, negative = toxicity, actives largely listed as inhibitors | actives 4% (n = 1,500) | AID 2786;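 note: Chinese hamster ovary cells used as mammalian cytotoxicity surrogate; viability measured as cellular ATP by luminescence; potency is the fitted concentration of half-maximal effect; compound exposure lasted 48 h before reading; % is set by controls: 0 for no effect and ±100 for the full control effect; nearly all actives have a fitted effect of over 60% in size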
# Giardia FBPA inh-2: confirmation of Giardia fructose-bisphosphate aldolase inhibitors. shares compounds with Giardia FBPA inh-1. purified Giardia aldolase enzyme activity, qHTS. Potency, µM (top dose mostly 57.5 µM), for inactives: top-dose activity change, negative = inhibition, usual class: inhibitors. actives 5% (n = 1,500). AID 2787; note: potency is the fitted concentration of half-maximal effect; % is set by controls: 0 for no effect and ±100 for the full control effect; nearly all actives have a fitted effect of over 45% in size
# Rabbit aldolase: blocks rabbit muscle aldolase in Giardia aldolase selectivity test; shares compounds with Giardia FBPA inh-1; Rabbit muscle FBPA enzyme inhibition, selectivity counter-screen; Potency, µM (series often up to 57.5 µM), for inactives: top-dose activity, negative = inhibition, usual class: inhibitors; actives 4% (n = 1,500); note: potency is the fitted concentration of half-maximal effect; % is set by controls: 0 for no effect and ±100 for the full control effect; nearly all actives have a fitted effect of over 60% in size
# GAPDH counter: counter-screen for Giardia aldolase inhibitors: GAPDH coupling enzyme | shares compounds with Giardia FBPA inh-1 | GAPDH coupling enzyme counterscreen, biochemical, qHTS | Potency, µM (series often up to 57.5 µM), inactives show at the highest dose activity change, negative = inhibition, actives largely listed as inhibitors | actives 6% (n = 1,500) | AID 2795; note: potency is the fitted concentration of half-maximal effect; % is set by controls: 0 for no effect and ±100 for the full control effect; nearly all actives have a fitted effect of over 55% in size
# * hit, by the source's call; u = inconclusive; x = no result given; [ ] = dose if it differs, or a comment. Unless noted, calls come from the whole dose curve; as a rule, active = well fitted curve in the direction sought with a large enough effect; inconclusive = small, poorly fitted or top-dose-only effect, or another doubt; inactive = no such curve, though single readings can be large; an effect the other way counts as inactive or inconclusive.
SMILES,Sm TGR inh,TbPYK inhibitor,Shiga inhibitor,Cycloheximide cs,Giardia FBPA inh-1,LmPK inhibitor,Giardia growth,Mammalian tox,Giardia FBPA inh-2,Rabbit aldolase,GAPDH counter
COc1cc(CN2CCC(C(=O)NCC(C)(C)CN(C)C)CC2)ccc1OCc1ccccc1,3.8%,11.9%,x,12.9,22.4µM*,-6.9%,u,-20.5%,8.6%,6.3%,11.3%
Oc1ccc(/C=N/N(Cc2ccccc2)c2ccccc2)c(O)c1O,u,-5.3%,7.1,9.7,u,-9.4%,x,x,x,x,x
O=C(COc1ccccc1)Nc1ccncc1,0.0%,4.7%,24.4,-1.9,5.0%,-4.3%,x,x,x,x,x
CCOc1cc(CNC(=O)CSc2n[nH]c(-c3ccccc3)n2)cc(OCC)c1OCC,-5.8%,0.7%,x,x,x,x,x,x,x,x,x
CC(=O)OCC1=C[C@H]2[C@@H]3C(C)(C)[C@]3(OC(C)=O)C[C@@H](C)[C@]2(O)[C@@H]2C=C(C)C(=O)[C@@]2(O)C1,x,x,-3.0,11.2,-9.1%,x,x,x,x,x,x
COc1cccc(N2CCN(Cc3ccco3)CC2)c1,-22.2%,22.8%,12.0,6.0,25.1µM*,-4.9%,u,-11.2%,-4.7%,3.0%,9.1%
COc1cc(C(=O)NC(=S)N2CCCCCC2)cc(OC)c1OC,12.6%,-6.7%,24.8,1.4,15.8µM*,0.5%,u,-5.6%,-2.9%,3.1%,10.1%
Cc1ccc(C(=O)Nc2ccccc2-c2ccccc2)o1,-14.2%,-0.7%,18.3,5.0,3.2%,-5.1%,x,x,x,x,x
CCn1c(O)c(C(c2ccccn2)c2c(O)n(CC)c(=S)[nH]c2=O)c(=O)[nH]c1=S,-20.9%,-23.3%,-10.2,-0.6,17.7µM*,-5.9%,17.8%[10.4 µM],5.0%,-6.5%,12.1%,10.6%
O=C(CCCCCCCC(=O)N1CCCC1)N1CCCC1,x,-1.5%,x,x,x,x,x,x,x,x,x
COc1ccc(C(=O)NC(=S)N2CCOCC2)cc1Br,-23.6%,u,-6.3,-3.5,15.8µM*,0.7%,u,-1.5%,-2.3%,5.4%,7.3%
N#C/C(=C(\O)c1cc(Cl)sc1Cl)c1nc2ccccc2[nH]1,-15.1%,-7.3%,-4.0,-6.4,25.1µM*,2.6%,11.4%,1.4%,-19.4%,3.4%,u
OC(COC(c1ccc(F)cc1)c1ccc(F)cc1)CN1CCCC(C(F)(F)F)C1 (stereo not drawn),-20.0%,38.2%,-3.7,-0.5,14.1µM*,1.0%,u,-3.2%,2.1%,4.2%,-4.7%
CCOc1ccc(CNC(=O)Cn2cc3c(n2)-c2c(oc(C(=O)N4CCOCC4)c2C)CC3)cc1,-13.3%,-0.2%,x,x,x,x,x,x,x,x,x
O=C(Cc1ccccc1)Nc1sc2c(c1C(=O)Nc1cccc(Cl)c1)CCCC2,x,x,19.9,16.3,x,x,x,x,x,x,x
CC(C)(C)c1cc(C(=S)N2CCN(CCO)CC2)cc(C(C)(C)C)c1O,0.0%,u,-14.6,-3.3,9.98µM*,0.1%,-3.9%[10.4 µM],-4.0%,-12.3%,u,u
CCOC(=O)c1oc2c(O)c(O)ccc2c(=O)c1-c1nncn1-c1ccccc1,-3.1%,-7.0%,-8.9,0.5,4.46µM*,-4.1%,-27.7%,-20.0%,u,u,-17.7%
O=C(NCc1ccccc1)C(c1ccc(O)cc1)N(C(=O)c1cnccn1)c1ccccc1 (stereo not drawn),6.3%,3.7%,-6.8,-3.5,8.9%,-3.9%,x,x,x,x,x

# Screening data deposited in PubChem by National Center for Advancing Translational Sciences (NCATS).
